Sampled rows, rich in hits. Any-hit rate of the full collection: about 3.8%.
NLRP3 yeast inh: inhibitors of NALP3 inflammasome in yeast. inhibition, % at 10 µM. actives 0.39% (n = 330,000). AID 2825. Yeast reconstituted NLRP3/ASC/caspase-1, beta-gal luminescence, 24 h;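 active means inhibition of 50% or more; inactive means inhibition below 50%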;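 further: plate controls were induced DMSO wells for no effect and uninduced yeast grown without galactose for full effect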
tim23-1 inh: inhibits growth of tim23-1 mutant yeast | S. cerevisiae tim23-1 growth, BacTiter-Glo luminescence, 24 h | inhibition, % at 20 µM | actives 1.3% (n = 330,000) | AID 463212;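 active means growth inhibition of the mutant yeast at or above 50%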;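 further: temperature-sensitive mutant grown at 25 °C; plate controls were DMSO-treated mutant yeast for no effect and medium wells lacking yeast for full effect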
CR mimetic SO: yeast age-related superoxide inhibition as caloric restriction mimetic | S. cerevisiae aged cells, superoxide DHE fluorescence; stronger effect = lower value | superoxide response (% of plate mean), % at 10 µM | actives 0.18% (n = 330,000);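 active means superoxide response under a set limit, about three screen SD below normal, cut at about 65% in these data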;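 further: yeast aged for seven days with compound at 30 °C before DHE staining; 100% = average MFI of all compound-treated wells on the plate with controls excluded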
tim10-1 inh: inhibits growth of tim10-1 mutant yeast; S. cerevisiae tim10-1 ts strain growth, BacTiter-Glo, 24 h; inhibition, % at 20 µM; actives 2.2% (n = 330,000);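 active means inhibition of at least 40%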;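 further: mutant grown at 25 °C; 0% = DMSO wells with yeast and 100% = wells holding no yeast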
TIM10 inh: growth inhibitors of TIM10 yeast strain; S. cerevisiae TIM10 strain growth, BacTiter-Glo luminescence, 24 h; actives 1.4% (n = 330,000); inhibition, % at 10 µM; AID 463195;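 active means inhibition of 40% or more at the single tested concentration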;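 further: wild-type TIM10 isogenic control strain grown at permissive 25 °C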
tim10-1 conf: tim10-1 yeast growth inhibition, confirmed. inhibition, % at 20 µM. S. cerevisiae tim10-1 ts strain growth, BacTiter-Glo, 24 h. shares compounds with tim10-1 inh. actives 56% (n = 7,400);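 active means inhibition of yeast growth at or above a set limit in either of two repeat tests at 20 µM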;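 further: tim10-1 mutant grown at permissive 25 °C to find synthetic lethal compounds; 0% = DMSO yeast wells and 100% = medium wells without yeast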
* = called active by the depositor; nt = no result given.

SMILES	NLRP3 yeast inh	tim23-1 inh	CR mimetic SO	tim10-1 inh	TIM10 inh	tim10-1 conf
COc1ccc(/C=C2\SC(N)=NC2=O)cc1	20	15	99	10	4	nt
COc1ccc(/C=C(\CC(=O)O)c2nc3ccccc3o2)cc1	-7	35	127	31	11	nt
CCCNC(=O)c1c(O)c2cccc3c2n(c1=O)CCC3	nt	nt	110	nt	nt	nt
CNc1sc(C(=O)c2ccccc2F)c(N)c1-c1nc2ccccc2s1	28	24	105	46*	35	35*
Cc1cccc(/C(N)=N/OC(=O)COc2ccc(Cl)cc2)c1	26	27	100	50*	21	46*
O=C1C=C(NC(=O)Nc2ccc(Cl)c(Cl)c2)CCC1	17	18	105	43*	30	46*
O=[N+]([O-])c1c(Nc2ccc(O)cc2)cc(Cl)c2nonc12	25	-8	121	-8	4	nt
COc1cc(/C=N/NC(=O)c2ccc([N+](=O)[O-])cc2Cl)cc(Br)c1O	12	2	103	-3	-3	nt
CCn1c(-c2cc(-c3ccc(C)c(C)c3)nc3ccccc23)n[nH]c1=S	47	41	103	47*	35	34*
CCOc1c(C=C(C#N)C#N)c2ccccc2n1CC	19	41	113	42*	7	27
O=C1CCCc2c1[nH]c1ccccc21	17	0	107	2	1	nt
CC(C)CN(CC(C)C)C(=S)Nc1ccc(Cl)cc1	1	44	92	55*	37	47*
Cc1ccc(NC(=S)Nc2cccc3ccccc23)cc1F	27	36	101	49*	27	26
Nc1nnc(Cc2cccc(Br)c2)s1	1	11	75	-1	8	nt
CCCc1nnc2c(N(C)S(=O)(=O)c3ccc(C)cc3)nc3ccccc3n12	-17	16	70	40*	18	10
O=C(NCc1cccs1)c1cccnc1Cl	9	7	108	11	4	nt
CCOc1ccc(CNC(=O)CCCC(=O)n2ncc3cc(C)ccc32)cc1	28	8	122	18	4	nt
CC(C)(C)c1cc(=O)[nH]c(SCc2ccccc2)n1	-6	32	102	41*	17	24
Cc1cc(C)cc(OCCCOc2cccc3cccnc23)c1	33	37	102	42*	27	33*
COC1=CC(=O)C(O)=C(CCCCCCC/C=C/CCCCCCCC2=C(O)C(=O)C=C(OC)C2=O)C1=O	20	43	91	43*	-2	38*
Cc1ccc(OCC(=O)NNC(=O)CSC(=S)N2CCCC2)cc1	10	-2	nt	-17	-8	nt
COc1cc(NCC(=O)Nc2cccc(S(=O)(=O)N3CCCCC3)c2)cc(OC)c1OC	24	8	98	0	2	nt
Cc1ccc(NC(=O)CSC2=Nc3ccccc3C3CC=NN23)c(C)c1 (stereo unspecified)	4	25	107	44*	17	9
COc1ccc(NC(=O)c2sc3nc(N4CCCC4)c4c(c3c2N)CC(C)(C)OC4)c(OC)c1	13	9	112	26	-1	nt
O=C1OC(c2ccco2)=N/C1=C\c1ccc(-c2cccc(C(F)(F)F)c2)o1	10	29	125	46*	27	23
SMILES	NLRP3 yeast inh	tim23-1 inh	CR mimetic SO	tim10-1 inh	TIM10 inh	tim10-1 conf
Clc1ccc(C2=CC(c3ccco3)n3ncnc3N2)cc1 (stereo unspecified)	17	24	99	43*	29	33*
COc1ccc2ccccc2c1/C=N/NC(=S)NCCN1CCOCC1	2	9	106	23	21	nt
Cc1cc(OC(=O)c2cccc(Br)c2)c([N+](=O)[O-])c(=O)[nH]1	3	4	93	46*	7	-8
O=C(NCc1ccccc1)c1nc(S(=O)(=O)Cc2ccccc2)ncc1Cl	7	42	88	52*	31	9
COc1ccc(C(=S)N2CCN(S(=O)(=O)c3ccccc3)CC2)cc1	4	42	108	46*	15	25
CCOc1ccc(Nc2ncnc3c2cnn3Cc2ccccc2)cc1	9	38	86	41*	25	37*
COc1c(C)cc(C(=O)C2CCCN(Cc3c(C)n(C)n(-c4ccccc4)c3=O)C2)cc1C (stereo unspecified)	8	17	94	13	-2	nt
CCOC(=O)Nc1ccc2nc(Sc3ccc(Cl)cc3)sc2c1	17	27	116	42*	20	33*
Cc1cccc(C)c1N1CCN(CCn2c(=S)[nH]c3ccccc3c2=O)CC1	22	27	106	2	-3	nt
CC1(C)Cc2c(C#N)c(N3CCN(C(=O)c4ccccc4)CC3)nc(-c3ccco3)c2CS1	3	18	102	44*	25	33*
N=C1C(c2nc3ccccc3c(=O)[nH]2)=C(O)CN1CCc1ccccc1	-4	9	104	41*	12	-14
COc1ccc2[nH]c3c(N4CCC(O)(c5cccc(C(F)(F)F)c5)CC4)ncnc3c2c1	22	3	95	42*	9	16
CCC1CCCCN1S(=O)(=O)c1ccc(C(=O)Nc2nnc(-c3ccccc3Cl)o2)cc1 (stereo unspecified)	-7	21	95	32	6	nt
COc1ccccc1NC(=O)C(C)OC(=O)/C=C/c1ccc2ccccc2n1 (stereo unspecified)	9	46	103	52*	14	30*
Cc1cc(C)nc(N(C#N)Cc2cccc3ccccc23)n1	14	32	105	48*	6	35*
COc1ccccc1OCc1ccc(C(=O)Nc2ccncc2)o1	15	16	77	28	-4	nt
Cc1ccc(S(=O)(=O)N2CCOCC2)cc1C(=O)Nc1nc(-c2cccnc2)cs1	-4	1	92	5	7	nt
CCN(CC)CCOc1c(Br)ccc2c1sc1nc3n(c(=O)c12)CCC3	16	-6	98	35	11	nt
Cc1ccccc1-n1c(SC(C)C(=O)N2CCN(C)CC2)nc2ccccc2c1=O (stereo unspecified)	15	14	111	15	7	nt
O=C(c1cccc(S(=O)(=O)N2CCCCC2)c1)N1CCN(Cc2ccccc2)CC1	16	3	116	20	4	nt
Cc1ccc(C(=O)CSc2nnc(-c3ccco3)n2C)cc1	0	9	86	3	2	nt
Cc1cc(/C=C\c2ccc3cc(N(C)C)ccc3[n+]2C)c(C)n1-c1ccccc1	35	32	159	70*	29	50*
O=C(CC1C(=O)Nc2ccccc2N1CC(=O)N1CCCC1)Nc1ccc(Br)cc1 (stereo unspecified)	7	10	102	14	7	nt
O=C(Oc1ccc(/C=N/Nc2nc(N3CCCCC3)nc(N3CCCCC3)n2)cc1)c1ccco1	10	-7	93	-30	-22	nt
CN(C)CCN(C(=O)c1ccc2ccccc2c1)c1nc2ccc(F)cc2s1	1	27	91	28	9	nt
O=C(NCC1CCCO1)c1ccc2c(c1)N(Cc1ccccc1)CCS2 (stereo unspecified)	4	40	91	41*	12	14

Assay outcomes deposited in PubChem BioAssay by several laboratories.
